Laboratory results taken from ChEMBL document CHEMBL3433997, “St. Jude Leishmania screening dataset” (2016).
Where “and” joins values, the source holds several entries; their conditions need not be identical. Equal values may be shown once.

What was measured:
Assay type in all cases: functional
[1] = target: Solute carrier family 2, facilitated glucose transporter member 1 (Homo sapiens) (UniProt P11166); assay: ST_JUDE_LEISH: Cytotoxicity at 2uM final concentration against transgenic Leishmania Mexicana promastigotes LmGLUT1 that are glucose transport deficient and complemented with the human glucose transporter GLUT1. Activity is measured by DNA content using SYBR green in vitro
Sequence of Solute carrier family 2, facilitated glucose transporter member 1 (Homo sapiens) (P11166 whole entry): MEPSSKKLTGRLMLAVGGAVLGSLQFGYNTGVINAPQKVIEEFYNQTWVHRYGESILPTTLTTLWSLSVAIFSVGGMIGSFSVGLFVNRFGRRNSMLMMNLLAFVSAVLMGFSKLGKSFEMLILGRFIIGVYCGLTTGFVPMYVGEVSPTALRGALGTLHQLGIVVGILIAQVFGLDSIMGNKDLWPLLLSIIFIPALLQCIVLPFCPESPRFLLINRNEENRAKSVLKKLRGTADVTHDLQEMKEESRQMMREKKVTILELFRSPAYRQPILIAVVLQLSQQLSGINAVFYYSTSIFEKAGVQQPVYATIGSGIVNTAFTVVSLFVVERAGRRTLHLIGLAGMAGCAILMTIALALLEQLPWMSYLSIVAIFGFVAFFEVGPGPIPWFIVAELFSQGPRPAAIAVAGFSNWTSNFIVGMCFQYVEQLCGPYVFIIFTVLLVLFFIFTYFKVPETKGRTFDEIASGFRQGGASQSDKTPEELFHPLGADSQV

[2] = target: Hexose transporter 1 (Plasmodium falciparum) (UniProt O97467); assay: ST_JUDE_LEISH: Cytotoxicity at 2uM final concentration against transgenic Leishmania Mexicana promastigotes LmPfHT that are glucose transport deficient and complemented with the Plasmodium falciparum hexose transporter. Activity is measured by DNA content using SYBR green in vitro
[3] = target: Glucose transporter (Leishmania mexicana) (UniProt O61059); assay: ST_JUDE_LEISH: Cytotoxicity at 2uM final concentration against transgenic Leishmania Mexicana promastigotes LmGT2 that are glucose transport deficient and complemented with the L. Mexicana glucose transporter 2. Activity is measured by DNA content using SYBR green in vitro

Structure (SMILES) | inhibition [1] | inhibition [2] | inhibition [3]
Cc1cc2nc(-c3ccc(/C=C/C(=O)NCCc4ccccc4)cc3)[nH]c2cc1C | 1.09% | 0.54% | 0.56%
CC(=O)Nc1ccc(CN(Cc2cccc(OC(C)(C)C)c2)Cc2ccc3c(c2)OCCO3)cc1 | 4.55% | 2.67% | 6.39%
O=C(Nc1cccc(C(F)(F)F)c1)N1CCOC(CCN2CCC3(CCc4ccccc43)CC2)(c2ccc(Cl)c(Cl)c2)C1 (stereo not drawn) | 5.08% | 4.51% | 2.55%
COC1(C)Oc2ccc3cccc([N+](=O)[O-])c3c2C1=O (stereo not drawn) | 0.18% | -0.47% | -0.75%
CCCCCC(C)c1cc(O)c2c(c1)OC(C)(C)C=C2C1=CCN(Cc2ccccc2)CC1 (stereo not drawn) | 3.67% | 3.53% | 3.47%
[O-][s+]1nc(NCCCN(Cc2cccs2)c2ccccn2)c(NCc2ccccc2)n1 (stereo not drawn) | -1.34% | 0.68% | -1.82%
C=CCNS(=O)(=O)c1ccc(NC(=O)C(C)Oc2ccc([N+](=O)[O-])cc2)cc1 (stereo not drawn) | 1.52% | 1.56% | -0.8%
CCOc1ccc2nc3cc([N+](=O)[O-])ccc3c(N)c2c1 | 6.85% | 7.59% | 2.01%
COc1ccccc1NC(=O)Nc1cccc(-c2ccc(-c3nc4cc(C(F)(F)F)ccc4[nH]3)cc2)c1 | 2.16% | 2.07% | 0.72%
CC1(C)C(N(O)C(=O)Nc2ccc(Cl)c(Cl)c2)N(c2ccc(Cl)c(Cl)c2)C(=O)N1CCc1ccccc1 (stereo not drawn) | -0.14% | 0.2% | 0%
Cc1onc(-c2c(Cl)cccc2Cl)c1C(=O)N1CCc2cc3nccc(N4CCN5CCC[C@H]5C4)c3cc21 | 3.46% | 4.46% | 5.26%
COc1ccc(CNc2nc(Nc3cccc(C#N)c3)nc(Nc3cccc(C#N)c3)n2)cc1Cl | 3.25% | 0.95% | -1.38%
CCOc1ccc(Nc2ccc3nonc3c2S(=O)(=O)Nc2ccc(OCC)cc2)cc1 | -0.07% | -0.32% | -0.61%
Cc1ccc(NC(=O)c2ccc(N3CCC(c4ccccc4C)CC3)nc2)cc1 | 11.9% | 9.58% | 8.1%
C[C@@H](N/C(=N\c1ccccc1Cl)Nc1ccc(C#N)cc1O)c1ccc(Br)cc1 | 6.22% | 5.06% | 3.66%
Cc1cc(C(=O)Nc2ccc(OCc3ccccc3)cc2)on1 | -1.56% | -2.29% | 0.64%
COc1ccc(CC(=O)NC(CCN2CCC3(CC2)CN(S(C)(=O)=O)c2ccccc23)c2ccc(Cl)c(Cl)c2)cc1OC (stereo not drawn) | 3.24% | 3.56% | 2.27%
O=C(Nc1ccc(C(F)(F)F)cc1)c1ccc(S(=O)(=O)NC2CCCN(CC3CCCCC3)C2)cc1 (stereo not drawn) | 6.6% | 4.53% | 4.45%
CCc1cn(CCCOC)c2ccc(C(=O)N[C@@H](Cc3ccccc3)[C@H](O)CNCc3cccc(C(F)(F)F)c3)cc12 | 3.43% | 2.52% | 2.24%

Structure (SMILES) | inhibition [1] | inhibition [2] | inhibition [3]
Cc1cc(N(CCCN(C)C)Cc2cc(F)cc(F)c2)nc(Nc2ccc(Cl)cc2)n1 | -0.3% | 0.46% | 1.83%
O=C(NC1CCCCC1)N(Cc1cccc(-c2ccc(CNCc3ccc4c(c3)OCO4)cc2)c1)C1CCN(Cc2ccccc2)CC1 | 8.67% | 5.99% | 3.16%
COc1ccc(-c2ccccc2CNc2nc(NCCc3ccc(O)cc3)nc(N3CCNCC3)n2)cc1 | -2.91% | -0.55% | 0.12%
Cc1[nH]c(C)c(-c2ccc(-c3ccc(OC(F)(F)F)cc3)nc2)c(=O)c1Br | 9.71% | 8.43% | 8.85%
O=C(NC(=S)Nc1cc(C(F)(F)F)cc(C(F)(F)F)c1)c1ccc(Cl)cc1 | 0.72% | -0.34% | -0.06%
COc1ccc(CN2CCC(NCc3cccc(C(F)(F)F)c3)CC2)cc1 | 13.2% | 4.48% | 9.6%
Cn1cc(-c2ccccc2C(=O)O)c(=O)c2cc(Cl)ccc21 | 2.25% | 1.87% | 2.49%
COc1c(I)cc(Cc2cnc(N)nc2N)cc1I | 6.68% | 4.23% | 2.6%
c1cc2[nH]c(CCCCCc3nc4cc(C5=N[C@@H]6CCCC[C@@H]6N5)ccc4[nH]3)nc2cc1C1=N[C@@H]2CCCC[C@@H]2N1 | 3.32% | 2.96% | 1.81%
COc1ccc2ncc(F)c(CCN3CC(O)C(CNCc4nc5c(cc4Cl)OCC(=O)N5)C3)c2n1 (stereo not drawn) | 0.46% and 5.05% and 0.19% | -1.18% and 4.64% and 0.49% | -0.57% and 3.05% and -1.68%
CN1CCC(c2c[nH]c3ccc(NC(=O)Nc4ccc(-c5ccncc5)c(Cl)c4Cl)cc23)CC1 | -2.47% | 0.63% | 4.75%
c1ccc(C2=NN=C(c3ccccn3)C3C4CC(C23)C2C3CC(c5ccccc53)C42)nc1 (stereo not drawn) | 5.41% | 4.38% | 1.22%
O=C(/C=C/c1ccc(Cl)c(Cl)c1)NCCCCCN1CCC(CCNC(=O)/C=C/c2ccccc2F)CC1 | 2.07% | -1.13% | 2.95%
OCC1CCN(Cc2cccc(-c3ccc(-c4nc5cc(F)ccc5[nH]4)cc3)c2)CC1 | 0% | -0.04% | 0.27%
COc1ccc(CNC2Cc3ccccc3C2)cc1-c1ccc(S(=O)(=O)NCCN2CCCC2)cc1 | 3.15% | 1.44% | -2.73%
Oc1ccc2[nH]c(-c3ccc(F)cc3F)nc2c1CN1CCC(O)(c2ccccc2)CC1 | -0.28% | -0.92% | 0.37%
CC(Nc1nc(Nc2ccc(F)cc2)nc(SCC(N)=O)n1)c1ccccc1 (stereo not drawn) | 0.82% | 1.3% | 0.81%
COc1cc(C)cc(CN2CCC(Cc3ccccc3)CC2)c1O | 0.53% | 0.17% | 1.48%
Cc1cccc2nc(-c3ccc(-c4ccc(CN5CCOCC5)cc4)cc3)[nH]c12 | 4.34% | 3.46% | 2.61%

Structure (SMILES) | inhibition [1] | inhibition [2] | inhibition [3]
Cn1nc(-c2cccc(CNCCc3cccs3)c2)c2cnc(NC3CCCC3)nc21 | 5.58% | 5.16% | 5.1%
N#CCCN1CCN(Cc2cccc(-c3ccc(-c4nc5ccccc5[nH]4)s3)c2)CC1 | -1.29% | -2.37% | -0.4%
Cc1cccc2c(/C=C/C(=O)NC3CCC(CCN4CCc5ccc(C#N)cc5CC4)CC3)c[nH]c12 (stereo not drawn) | 10.1% | 8.44% | 7.58%
Cc1nc(-c2cccc(NC(C)C(=O)Nc3cc(C(F)(F)F)ccc3N3CCOCC3)c2)cs1 (stereo not drawn) | 0.08% | 0.47% | 0.96%
CCn1c(-c2nonc2N)nc2c(-c3cc4ccccc4s3)ncc(C(=O)N3CCC(N)C3)c21 (stereo not drawn) | 82.2% | 98.3% | 10.9%
O=C(CNc1ccc(Cl)c(S(=O)(=O)N2CCCC2)c1)Nc1ccc(Br)cc1F | -2.34% | 1.47% | 1.03%
COc1ccccc1C1CCN(C2CCC(NC(=O)c3ccc4[nH]c(-c5ccc(C)cc5)nc4c3)CC2)CC1 (stereo not drawn) | 1.55% | 3.38% | 2.37%
COc1ccc2c(N/N=C/c3ccc([N+](=O)[O-])cc3)ccnc2c1 | 6.14% | 4.33% | 2.7%
N#Cc1c(N2CCCCCC2)nc(N)c2c(N)nc3c(c12)CC(=O)N3c1ccc(F)cc1 | 2.61% | 1.65% | 2.89%
CCCCn1c(C(C)Oc2ccc(Cl)cc2Cl)nc2cc(S(N)(=O)=O)ccc21 (stereo not drawn) | -0.86% | -1.81% | -1.84%
O=C(NOCc1ccccc1)c1cc(Cl)ccc1O | 2.44% | 3.78% | 2.15%
CN1CCN(c2ccnc3ccc(NC(=O)Nc4c(Cl)cccc4Cl)cc23)CC1 | -2.39% | -2.3% | -1.19%
Cc1cc(NCCC(=O)Nc2ccccc2)nc(NCCc2ccccc2)n1 | 3.62% | 1.77% | 0.45%
N#Cc1cccc(CN2CCCN(Cc3ccc(C(=O)Nc4ccc(Cl)cc4)cc3)CC2)c1 | 4.41% | 5.4% | -0.06%
Cc1cc(N[C@@H](CC(C)C)C(=O)NCc2cccc(F)c2)nc(NCC2CCCCC2)n1 | 5.8% | 4.61% | 2.2%
CCC(C)c1ccc(NC(=O)Nc2ccnc3ccccc23)cc1 (stereo not drawn) | 2.93% | 6.23% | 2.25%
O=C(/C=C/c1ccc(Cl)c(Cl)c1)NCCCCCCN1CCN(C(=O)Nc2cc(Cl)nc(Cl)c2)CC1 | 2.96% | 2.93% | 2.49%
COc1cc2c(cc1OC)C(c1ccc(Br)cc1)CN(C)CC2 (stereo not drawn) | 1.39% | 4.21% | 4.35%
